Measured values reported in paper PMC4336329 (PLoS ONE, 2015).
The campaign covered roughly 310,000 compounds. About 2,200 (0.71%) showed an effect of 50% or more. The effect is printed as a negative number. Only a selection was taken, and strong results are over-represented in it overall.

Target: human ether-à-go-go-related gene (hERG) potassium channel (human, UniProt Q12809)
Test: primary screen, population patch clamp on CHO cells stably expressing hERG; higher = less effect of the substance

Sequence of human ether-à-go-go-related gene (hERG) potassium channel (Q12809 whole entry, looked up): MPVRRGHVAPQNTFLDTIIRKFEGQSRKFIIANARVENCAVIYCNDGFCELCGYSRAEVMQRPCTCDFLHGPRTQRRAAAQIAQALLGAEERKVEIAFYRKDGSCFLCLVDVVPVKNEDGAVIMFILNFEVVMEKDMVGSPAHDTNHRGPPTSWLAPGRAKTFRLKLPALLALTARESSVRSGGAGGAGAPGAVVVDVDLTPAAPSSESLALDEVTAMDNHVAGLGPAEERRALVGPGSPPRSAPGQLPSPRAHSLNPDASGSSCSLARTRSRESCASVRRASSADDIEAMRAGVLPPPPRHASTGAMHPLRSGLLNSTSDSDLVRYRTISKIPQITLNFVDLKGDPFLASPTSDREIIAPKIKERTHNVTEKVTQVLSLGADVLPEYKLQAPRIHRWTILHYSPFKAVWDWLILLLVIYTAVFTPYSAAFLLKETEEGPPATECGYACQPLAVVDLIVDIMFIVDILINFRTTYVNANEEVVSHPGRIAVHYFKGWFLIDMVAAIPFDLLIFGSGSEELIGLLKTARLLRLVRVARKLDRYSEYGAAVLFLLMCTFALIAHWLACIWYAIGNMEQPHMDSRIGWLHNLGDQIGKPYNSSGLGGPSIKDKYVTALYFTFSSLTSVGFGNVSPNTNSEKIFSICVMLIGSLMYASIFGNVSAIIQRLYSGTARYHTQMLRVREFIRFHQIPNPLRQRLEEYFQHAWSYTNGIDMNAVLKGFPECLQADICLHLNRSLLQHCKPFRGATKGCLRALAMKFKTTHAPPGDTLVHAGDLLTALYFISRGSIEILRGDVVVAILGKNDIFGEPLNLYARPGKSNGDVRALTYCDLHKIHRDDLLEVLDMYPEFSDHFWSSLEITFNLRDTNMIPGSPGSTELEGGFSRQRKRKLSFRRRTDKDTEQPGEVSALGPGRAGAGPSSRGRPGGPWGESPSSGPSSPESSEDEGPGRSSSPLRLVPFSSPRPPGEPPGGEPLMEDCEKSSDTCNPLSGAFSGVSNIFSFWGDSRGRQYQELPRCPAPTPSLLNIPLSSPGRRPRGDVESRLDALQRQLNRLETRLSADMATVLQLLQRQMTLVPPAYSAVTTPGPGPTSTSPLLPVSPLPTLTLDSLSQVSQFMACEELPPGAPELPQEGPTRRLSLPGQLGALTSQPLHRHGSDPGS

| SMILES | hERG current change (%, negative = inhibition) at 1uM |
| --- | --- |
| COc1ccc(C(=O)N/N=C/c2ccc(OC)c(CN3CCCc4ccccc43)c2)cc1 | -6.65% |
| COc1ccc(C(=O)C2CCCN(Cc3cccn3-c3nccs3)C2)cc1OC (stereo not drawn) | -90.2% |
| O=C(NNC(=O)C1CCCO1)c1ccc(Br)cc1 (stereo not drawn) | 8.75% |
| C=CCNC(=S)N1CCN(CCN=Cc2c(C)[nH]n(-c3ccc([N+](=O)[O-])cc3)c2=O)CC1 | -27.3% |
| Fc1ccccc1CNc1ccc(Cl)c(Cl)c1 | 11.7% |
| Cc1cc(N2CCN(S(=O)(=O)Cc3ccccc3)CC2)n2ncnc2n1 | -11.4% |
| O=[N+]([O-])c1ccc(OCC(O)CN2CCN(c3ccccc3F)CC2)cc1 (stereo not drawn) | -77.6% |
| Cc1cc(C)n(-c2nc(C)nc(NCc3ccccc3)n2)n1 | -61.6% |
| COc1ccc(CC(=O)NCC2CCCN(Cc3cccc(C(F)(F)F)c3)C2)cc1 (stereo not drawn) | 5.75% |
| CN1CCN(C(=O)c2cnn(-c3ccccc3)c2NC(=O)c2ccccc2)CC1 | 10.4% |
| COc1ccc(CC2(CO)CCN(C(=O)NCc3ccccc3)CC2)cc1 | 10.4% |
| c1ccc2c(c1)OCCOCCOCCOCCOCCOc1ccccc1OCCOCCOCCO2 | -8.98% |
| COc1ccc(C(=O)NC2CC2)cc1OC1CCN(Cc2ccccc2O)CC1 | -91.5% |
| O=C1c2ccccc2C(=O)N1/N=C/c1ccc(O)c(O)c1 | 13.9% |
| CCn1cc(C(=O)NCCCN2CCC(C)CC2)c(=O)c2cc(S(=O)(=O)N(C)C3CCCCC3)ccc21 | -74% |
| CC(NC(=O)c1ccccc1)c1nc2ccccc2n1Cc1ccc(C#N)cc1 (stereo not drawn) | -35.6% |
| O=C(N/N=C/c1cc(Cl)cc([N+](=O)[O-])c1O)C(O)(c1ccccc1)c1ccccc1 | -62.4% |
| CC1CCC(C(C)C)C(OC(=O)COC(=O)c2ccccc2N)C1 (stereo not drawn) | 4.58% |
| O=C(O)c1ccc(CNCc2ccc(Cl)cc2)cc1 | 11.3% |
| Nc1nnc(C(F)(F)F)s1 | 4.92% |

| SMILES | hERG current change (%, negative = inhibition) at 1uM |
| --- | --- |
| C=CCOc1ccccc1CN1CCC(Oc2ccc(C(=O)N3CCCC3)cc2)CC1 | -19.5% |
| CCOC(=O)C1(CCc2ccccc2)CCN(Cc2ccccn2)CC1 | -57.1% |
| CCN1CCC(n2nccc2NC(=O)c2ccccc2Cl)CC1 | 10.5% |
| F[B-](F)(F)F.OCCC[NH+]=c1cc(-c2ccccc2)oc2ccc(Cl)cc12 | -78% |
| COc1ccc(Cc2noc(CN3CCCC(C(=O)c4cccs4)C3)n2)cc1OC (stereo not drawn) | 9.47% |
| O=C(Nc1ccnn1C1CCN(Cc2cccc(O)c2)CC1)C1CCCC1 | -14.2% |
| Cc1ccc(S(=O)(=O)N2CCC(=O)N(CCOCc3cccc(F)c3)CC2)cc1 | 7.15% |
| COC(=O)c1ccc(NC(=O)c2cc[n+]([O-])cc2)cc1 | 10.9% |
| CCC(=O)N(CCCN(C)C)c1nc(-c2cc(OC)ccc2OC)cs1.Cl | -8.76% |
| COc1cc2c(cc1OC)[C@H](Cc1ccc(O)cc1)NCC2 | 10.8% |
| Cc1cccc(NC(=O)CNC(=O)COc2ccc(-c3ccc(C#N)cc3)cc2)c1C | 8.38% |
| Nc1c(C(=O)NCCN2CCOCC2)c2nc3ccccc3nc2n1-c1ccccc1 | -3.09% |
| O=C(c1ccc([N+](=O)[O-])cc1)N1CCN(Cc2ccccc2)CC1 | -28.7% |
| Clc1ccc(Oc2nc(N3CCOCC3)nc(N3CCOCC3)n2)c(C2CCCCC2)c1 | 10.6% |
| COc1ccc2nc(NC(=O)c3ccoc3C)sc2c1 | 17.6% |
| O=C(O)C(=O)O.c1ccc(COc2ccc(OCCCNC3CCCC3)cc2)cc1 | 8.41% |
| O=S(=O)(c1ccc(NC(=S)NCCc2ccccc2)cc1)N1CCOCC1 | 3.71% |
| COc1ccc(C(=O)C2CCCN(Cc3cccn3-c3cccnc3)C2)cc1OC (stereo not drawn) | -34.9% |
| Cc1ccc(CSCC(=O)NCc2cccs2)cc1 | 7.51% |
| O=C(Nc1ccc2c(c1)OCO2)C1CCN(C(=O)c2ccc([N+](=O)[O-])cc2)CC1 | -74.6% |

| SMILES | hERG current change (%, negative = inhibition) at 1uM |
| --- | --- |
| CCCN(CCC)CC(O)CN(c1ccccc1)S(=O)(=O)c1ccc(C)cc1 (stereo not drawn) | -88.6% |
| COc1ccc(CCC(=O)N2CCN(C(=O)c3ccccc3)CC2)cc1 | 14.6% |
| Cc1cc(C(=O)Nc2ccc(C(=O)O)cc2)c(-c2ccccc2)o1 | -3.53% |
| CC(=O)Nc1cccc(NC(=O)CSc2ncc(C(=O)Nc3ccc(F)cc3)c(=O)n2C)c1 | -3.89% |
| COc1ccc(Cl)cc1C(=O)Nc1ccccc1N1CCN(C)CC1 | -70.4% |
| C=CCNC(=O)c1sc(=S)n(-c2ccc(C(=O)OCC)cc2)c1N | 2.24% |
| O=C(CSc1ncn[nH]1)c1cccc([N+](=O)[O-])c1 | 11.5% |
| CCCCCc1n[nH]c2c1CCCC2 | 9.3% |
| COc1ccccc1CCNCc1ccc(OC)c(OCc2ccccc2)c1 | -29.4% |
| CC(C)C(NC(=S)NCc1ccccc1)C(=O)O (stereo not drawn) | 12.7% |
| O=C(NCCN1CCN(c2ccccc2)CC1)c1cccn2c(=O)c3ccccc3nc12 | -10.8% |
| Cc1ccc(N(CC(O)CN2CCCCC2)S(=O)(=O)c2ccccc2[N+](=O)[O-])cc1 (stereo not drawn) | -48.8% |
| COc1ccc(-n2nc([N+](=O)[O-])c(=NC3CCN(Cc4ccccc4)CC3)n2O)cc1 | -6.46% |
| Cc1cccc(NC(=O)C2CCN(S(=O)(=O)c3cccs3)CC2)n1 | 2.08% |
| Cc1c(C(=O)NCc2ccco2)oc2ccccc12 | 9.16% |
| CC1CCC/C(=C\Nc2ccc(C(=O)O)c(O)c2)C1=O (stereo not drawn) | 9.19% |
| O=C(CCOc1ccccc1)Nc1ccnn1C1CCN(CCc2ccccc2)CC1 | -51.4% |
| O=c1ccc(-c2nc3ccccc3n2Cc2ccccc2Cl)c[nH]1 | 4.18% |
| CCCCOc1ccc(C(=O)NCC(=O)N2CC=C(c3ccccc3)CC2)cc1 | 10.7% |
| CCOC(=O)N1CCN(C(=O)Cn2cc3c(n2)CCCC3)CC1 | -51.2% |
